We go through 7 compounds from PubChem BioAssay.

In test [1] the target is Regulator of G-protein signaling 16 (Homo sapiens) (UniProt O15492). The test can be described thus: modulators of RGS–Galpha-o binding, primary screen, biochemical, multiplexed beads, flow cytometry, RGS4/7/8/16/19 (AID 1504).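 Note: fluorescently labeled Galpha-o bound to GDP with aluminium fluoride binding biotinylated RGS beads.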 The conditions noted are these: multiplexed bead flow cytometry, measured here: RGS16 interaction, at 10 µM. A general note: Flow cytometry measures light scatter and fluorescence of single cells or particles in a stream.

In test [2] the target is Regulator of G-protein signaling 19 (Homo sapiens) (UniProt P49795). The description is as above. As to conditions: multiplexed bead flow cytometry, measured here: RGS19 interaction, at 10 µM.
The target in test [3] is Regulator of G-protein signaling 7 (Homo sapiens) (UniProt P49802). Described as above. As to conditions: multiplexed bead flow cytometry, measured here: RGS7 interaction, at 10 µM.
Test [4] addresses Regulator of G-protein signaling 8 (Homo sapiens) (UniProt P57771). Described as above. As to conditions: multiplexed bead flow cytometry, measured here: RGS8 interaction, at 10 µM.
Test [5] in a line: disruption of biotin probe capture by avidin, counter-screen for RGS protein interaction modulators, biochemical, flow cytometry, bead-based (AID 1783).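 Note: median green fluorescence of gated singlet beads compared with DMSO control wells; 0% = DMSO wells and 100% = complete loss of bead fluorescence.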 As to conditions: streptavidin beads, fluorescein-biotin binding; at 10 µM, stronger effect = higher value. In general terms: The purpose of a counterscreen is to sort out artefacts and off-target activity.
Test [6] deals with Guanine nucleotide-binding protein G(o) subunit alpha (Homo sapiens) (UniProt P09471). The experiment in a line: RGS8-Galphao binding modulators, confirmation, biochemical, multiplexed bead flow cytometry, single concentration (AID 1836; in the data active = binding response below about 72% or above about 130%; inactive = in between;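 note: Galphao activated as GDP AlF4 complex before binding bead RGS8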). As to conditions: bead-based flow cytometry RGS8-Galphao binding, fluorescence; at 10 µM; actives lie on both sides.
Test [7] shares this target. The test can be described thus: RGS7-Galphao binding modulators, confirmation, biochemical, multiplexed bead flow cytometry, single concentration (AID 1837; in the data active = response below about 75% or above about 130%; inactive = in between;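 note: fluorescent Galphao activated with GDP and aluminum fluoride binding bead-coupled RGS7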). The conditions noted are these: bead-based flow cytometry RGS7-Galphao binding; at 10 µM; actives lie on both sides.
The target of test [8] is Regulator of G-protein signaling 16 (Homo sapiens) + Guanine nucleotide-binding protein G(o) subunit alpha (Homo sapiens) (UniProt O15492+P09471). The test can be described thus: modulators of RGS16-Galphao protein binding, confirmation, biochemical, single concentration, multiplexed bead flow cytometry (AID 1838; in the data active = response below about 74% or above about 130%; inactive = in between;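 note: Galphao activated as the GDP aluminium fluoride complex binding bead-coupled RGS16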). As to conditions: bead-based flow cytometry, at 10 µM, actives lie on both sides.

The target in test [9] is Guanine nucleotide-binding protein G(o) subunit alpha (Homo sapiens) (UniProt P09471). The experiment in a line: modulators of RGS4-Galphao protein binding, confirmation, biochemical, single concentration, multiplexed bead flow cytometry (AID 1840; in the data active = binding response below about 74% or above about 130%; inactive = in between). As to conditions: at 10 µM, actives lie on both sides.
The target of test [10] is Guanine nucleotide-binding protein G(o) subunit alpha (Homo sapiens) + Regulator of G-protein signaling 19 (Homo sapiens) (UniProt P09471+P49795). The test can be described thus: regulators of RGS19-Galphao binding, confirmation, biochemical, single point, multiplexed bead flow cytometry (AID 1841; in the data active = response below about 50% or above about 160%; inactive = in between;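 note: 100% = no compound control and 0% = blank background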). The conditions noted are these: bead-based flow cytometry RGS19-Galphao binding; at 10 µM; actives lie on both sides.

The nature of test [11]: yeast TOR pathway RPL19A-GFP modulators, primary screen, cell-based, S. cerevisiae, multiplex flow cytometry (AID 1862; in the data active = percent of DMSO control GFP below about 86%;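 note: lower values mimic rapamycin by blocking the RPL19A rise seen in DMSO cells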). The conditions noted are these: S. cerevisiae RPL19A-GFP strain, flow cytometry fluorescence, 3 h; at 10 µM; stronger effect = lower value.
Test [12] in a line: modulators of MEP2-GFP levels in yeast, primary screen, S. cerevisiae, multiplex flow cytometry (AID 1867;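 active = GFP response, as percent of the DMSO control, above the screen-wide mean plus 3 SD, about 139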;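 note: median GFP channel fluorescence of barcode-gated MEP2-GFP cells measured by flow cytometry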). The conditions noted are these: S. cerevisiae MEP2-GFP strain, 3 h, at 10 µM, stronger effect = higher value, 100% means same as DMSO wells.
Test [13] in a line: modulators of CIT2-GFP expression in yeast, primary screen, S. cerevisiae, GFP fusion, multiplex flow cytometry (AID 1870;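 active = percent response above a set limit, the screen-wide mean plus 3 SD, cut at about 130% in these data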;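 note: barcoded CIT2-GFP strain pooled with four other GFP strains with rapamycin as positive control; median GFP fluorescence per well over plate mean of DMSO wells so 100% = DMSO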). The conditions noted are these: 3 h, at 10 µM, stronger effect = higher value.
Test [14] can be described thus: modulators of LAP4-GFP expression in yeast, primary screen, S. cerevisiae, multiplex flow cytometry (AID 1873;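 active = GFP signal, as percent of the solvent control, above the screen mean plus 3 SD, about 149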). As to conditions: 3 h, at 10 µM, stronger effect = higher value.
The nature of test [15]: modulators of AGP1-GFP expression in yeast TOR pathway, primary screen, cell-based, multiplex flow cytometry, S. cerevisiae (AID 1887;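 active = GFP signal above the screen-wide mean plus 3 SD, that is over about 124.5% of the solvent control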;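 note: AGP1-GFP fusion strain of S. cerevisiae within a five-strain barcoded multiplex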). As to conditions: 3 h, at 10 µM, stronger effect = higher value.
Test [16] is described as follows: RPL19A-GFP modulators, yeast TOR pathway, confirmation, cell-based, S. cerevisiae, flow cytometry, cherry picks, mother/daughter gates (AID 2270;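 active = GFP response below 50% of the DMSO control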). The conditions noted are these: S. cerevisiae RPL19A-GFP strain, 3 h, at 10 µM, stronger effect = lower value, 100 = same GFP as DMSO wells.
Test [17] is described as follows: LAP4-GFP expression modulators in yeast, confirmation, cell-based, cherry picks, flow cytometry, mother/daughter gates (AID 2271;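 active = GFP response above 150% of the DMSO control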;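 note: ratio of sample to DMSO plate mean so 100% equals DMSO level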). As to conditions: S. cerevisiae LAP4-GFP strain, 3 h, at 10 µM, stronger effect = higher value, 100 means same as DMSO control.
A short description of test [18]: modulators of MEP2-GFP levels in yeast, confirmation, S. cerevisiae, flow cytometry GFP, cherry picks (AID 2272;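 active = GFP response above 150% of the DMSO control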;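 note: ratio of well signal to plate DMSO mean so 100% equals DMSO level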). As to conditions: S. cerevisiae MEP2-GFP strain, 3 h, at 10 µM, stronger effect = higher value.
Test [19] in a line: modulators of CIT2-GFP expression in yeast, confirmation, S. cerevisiae, GFP fusion, cherry picks, mother/daughter gates (AID 2274;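 active = GFP response above 150% of the DMSO level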). As to conditions: S. cerevisiae CIT2-GFP strain, flow cytometry, 3 h, at 10 µM, stronger effect = higher value.
Test [20] in a line: inhibitors of CD8+ T cell-vesicle binding, pilot screen, LFA-1/ICAM-1 modulator project, MLPCN validation set, flow cytometry (AID 2523;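 active = response below a set limit, under 55% cells CD8-positive and vesicle-bound, and CD8 cells' 90th-percentile brightness under 279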;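 for vesicle binding response: mean PE anti-B7-1 fluorescence of CD8+ cells relative to row control; 100% = QL9-loaded vesicles with DMSO vehicle in the same plate row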). The conditions noted are these: 2C mouse CD8+ T cells, at 7 µM, stronger effect = lower value; double positive events: measured here: CD8+/vesicle+ event percentage.
Where [21] appears, read: measured here: daughter cell gate.
Setting [22] is: measured here: mother cell gate.
Where [23] appears, read: measured here: daughter cell gate response.
Setting [24] is: measured here: mother cell gate response.

Several values for one entry are separate records, joined by “and”; a condition that tells them apart may be missing. Identical values can stand only once. Inconclusive results are not listed. More than one record can exist for a structure, and the calls need not agree. This is one part of the list. Activity calls are given as the source filed them.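 Rule for the calls, unless noted: active = inhibition above 50%; inactive = the rest.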

Chain of Regulator of G-protein signaling 16 (Homo sapiens) + Guanine nucleotide-binding protein G(o) subunit alpha (Homo sapiens) (O15492 whole entry, looked up): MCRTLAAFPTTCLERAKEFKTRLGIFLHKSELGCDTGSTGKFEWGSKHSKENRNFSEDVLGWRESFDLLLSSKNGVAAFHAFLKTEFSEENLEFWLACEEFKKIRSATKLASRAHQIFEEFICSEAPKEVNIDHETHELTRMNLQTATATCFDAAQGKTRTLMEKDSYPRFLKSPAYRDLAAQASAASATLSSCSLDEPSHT
Chain of Regulator of G-protein signaling 16 (Homo sapiens) + Guanine nucleotide-binding protein G(o) subunit alpha (Homo sapiens) (P09471 whole entry, looked up): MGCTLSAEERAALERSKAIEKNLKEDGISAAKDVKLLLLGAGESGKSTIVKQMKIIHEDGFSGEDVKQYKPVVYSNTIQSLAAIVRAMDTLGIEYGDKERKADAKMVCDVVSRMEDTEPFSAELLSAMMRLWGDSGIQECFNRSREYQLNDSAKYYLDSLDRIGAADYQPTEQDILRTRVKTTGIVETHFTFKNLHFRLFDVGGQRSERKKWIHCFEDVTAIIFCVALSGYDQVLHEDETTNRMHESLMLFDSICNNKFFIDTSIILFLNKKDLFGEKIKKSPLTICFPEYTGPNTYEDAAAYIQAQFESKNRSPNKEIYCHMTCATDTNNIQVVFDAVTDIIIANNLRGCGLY
Chain of Guanine nucleotide-binding protein G(o) subunit alpha (Homo sapiens) + Regulator of G-protein signaling 19 (Homo sapiens) (P09471 whole entry, looked up): as above
Chain of Guanine nucleotide-binding protein G(o) subunit alpha (Homo sapiens) + Regulator of G-protein signaling 19 (Homo sapiens) (P49795 whole entry, looked up): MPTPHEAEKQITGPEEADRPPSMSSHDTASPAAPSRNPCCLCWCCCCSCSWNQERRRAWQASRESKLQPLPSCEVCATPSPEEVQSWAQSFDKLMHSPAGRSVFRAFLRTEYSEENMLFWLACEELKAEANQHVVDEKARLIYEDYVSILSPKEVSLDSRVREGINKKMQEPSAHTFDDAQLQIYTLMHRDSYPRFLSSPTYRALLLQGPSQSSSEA
Chain of Guanine nucleotide-binding protein G(o) subunit alpha (Homo sapiens) (P09471 whole entry, looked up): as the sequence (P09471 whole entry, looked up) above

The inhibition is the drop in the measured response relative to a control, in per cent. Consider `COc1ccccc1NC(=O)CCCc1c[nH]c2ccccc12`, for which the RGS16–Galpha-o binding response in test [1] turned out to be 109%. The compound also returned an RGS19–Galpha-o binding response in test [2] of 78.4%. In addition, in [3], the RGS7–Galpha-o binding response stood at 312%. The RGS8–Galpha-o binding response in [4] was 85%. Moreover, in [5], the inhibition is 2.9% (inactive). Besides, the binding response (% of control) in test [6] was 95.7% (inactive); in [9], 92.5% (inactive). Also, the response (percent of control binding) in test [7] is 89.4% (inactive); in test [10], 92.9% (inactive). In addition, in test [8], the response (% of control binding) was 97.2% (inactive).

As to `CCN(CC)CCn1cnc2c1c(=O)n(CCOC(=O)c1cc(OC)c(OC)c(OC)c1)c(=O)n2C`, the RGS16–Galpha-o binding response in test [1] was 147%. Further, the RGS19–Galpha-o binding response in [2] is 76.4%. Besides, in [3], the RGS7–Galpha-o binding response is 13%. The compound further gave an RGS8–Galpha-o binding response in [4] of 131%. The inhibition in test [5] is -0.6% (inactive). Moreover, the values for the binding response (% of control) in test [6] and in [9] were 104% (inactive) and 105% (inactive), respectively. The figures for the response (percent of control binding) in test [7] and in test [10] were 103% (inactive) and 108% (inactive), respectively. For the same compound, the response (% of control binding) in [8] is 104% (inactive).

For `C[n+]1ccccc1/C=N/O`, the percent of DMSO control GFP in test [11] was 99.2% (inactive) and 98.9% (inactive). Besides, the GFP response vs DMSO in test [12] was 143% (active) and 101% (inactive); in test [14], 90.2% (inactive) and 97% (inactive); in test [16], 99% (inactive); in test [16] (setting [21]), 99.5%; in test [16] (setting [22]), 99.6%; in [18], 100% (inactive). For the same compound, the percent response of DMSO control in test [13] is 101% (inactive) and 95.5% (inactive). Also, the GFP response, % of DMSO in test [15] was 98.2% (inactive) and 98.3% (inactive); in [19], 111% (inactive); in test [19] (setting [21]) it was 108%; in test [19] (setting [22]) it was 112%. Moreover, the GFP response relative to DMSO in test [17] was 98.7% (inactive); in test [17] (setting [23]), 100%; in [17] (setting [24]), 101%. Besides, the double positive events in test [20] is 60.5% and 64%. The vesicle binding response in test [20] was 142% (inactive) and 180% (inactive).

Take `COc1ccc(CCNC(=O)c2cc3sccc3n2C)cc1OC`: in test [5], the inhibition is 0.7% (inactive). Further, the binding response (% of control) in test [6] is 103% (inactive); in test [9], 102% (inactive). Further, the response (percent of control binding) was 106% (inactive) in [7] and 114% (inactive) in [10]. For the same compound, the response (% of control binding) in test [8] is 103% (inactive).

On to `CCOC(=O)C(Cc1cc(C(C)=O)ccc1OC(C)C)C(=O)OCC`, for which the percent of DMSO control GFP in test [11] is 93% (inactive). The GFP response vs DMSO in test [12] is 142% (active); in [14], 85.3% (inactive); in [16] it was 101% (inactive); in test [16] (setting [21]), 101%; in test [16] (setting [22]), 102%; in test [18] it was 99.5% (inactive). In [13], the percent response of DMSO control is 110% (inactive). Besides, the GFP response, % of DMSO in test [15] is 89.1% (inactive); in [19], 96.4% (inactive); in test [19] (setting [21]) it was 98.3%; in test [19] (setting [22]), 96.8%. Also, the GFP response relative to DMSO is 97.7% (inactive) in test [17], 95% in test [17] (setting [23]) and 99.5% in test [17] (setting [24]). For the same compound, the double positive events in [20] was 58.5%. In test [20], the vesicle binding response is 151% (inactive).

Turning to `Cn1c(=O)c2c(n(Cc3ccccc3)c1=O)NC(=O)C2CC(=O)N1CCc2ccccc2C1` (stereo not given), the RGS16–Galpha-o binding response in [1] is -1.02%. The RGS19–Galpha-o binding response in [2] was 241%. The RGS7–Galpha-o binding response in test [3] was 13.5%. Moreover, in [4], the RGS8–Galpha-o binding response was 12.1%. The inhibition in test [5] was 0.9% (inactive). Also, the binding response (% of control) was 100% (inactive) in test [6] and 105% (inactive) in [9]. Besides, the response (percent of control binding) is 112% (inactive) in test [7] and 102% (inactive) in test [10]. The response (% of control binding) in [8] was 95.4% (inactive).

For the compound `C=CCn1c(=NC(=O)c2cccs2)sc2cc(NC(C)=O)ccc21`, the RGS16–Galpha-o binding response in [1] stood at 152%. In addition, the RGS19–Galpha-o binding response in [2] is 58.7%. The compound further had an RGS7–Galpha-o binding response in test [3] of 152%. This compound also showed an RGS8–Galpha-o binding response in test [4] of 136%. Also, in test [5], the inhibition is -1.6% (inactive). Also, the binding response (% of control) is 103% (inactive) in test [6] and 102% (inactive) in test [9]. Moreover, the response (percent of control binding) in test [7] was 107% (inactive); in test [10], 109% (inactive). The response (% of control binding) in [8] was 103% (inactive).
